The text below walks through data of PMC5700166.

Substitutions are numbered along the chain they refer to.

Assay in all cases: protein-binding microarray (PBM); PBM: ~300 nM protein, 6 mM HEPES pH 7.8, 80 mM KCl, 0.5 mM EDTA, 0.5 mM EGTA, 6% glycerol, 35 ng/ul poly-dIdC, 1% milk, 1 h, room temperature; Ap Aiptasia and Nv Nematostella (sea anemones) / Co Capsaspora / Aq Amphimedon (sponge) / Dm Drosophila / Hu human; RHD is the Rel homology domain; high values mean tight binding
Conditions in all cases: dsDNA, one strand shown

The target in one test is T1, GST-Ap-NF-kB RHD (Exaiptasia pallida (Aiptasia), UniProt A0A913YAJ5 2-422).
T1 sequence: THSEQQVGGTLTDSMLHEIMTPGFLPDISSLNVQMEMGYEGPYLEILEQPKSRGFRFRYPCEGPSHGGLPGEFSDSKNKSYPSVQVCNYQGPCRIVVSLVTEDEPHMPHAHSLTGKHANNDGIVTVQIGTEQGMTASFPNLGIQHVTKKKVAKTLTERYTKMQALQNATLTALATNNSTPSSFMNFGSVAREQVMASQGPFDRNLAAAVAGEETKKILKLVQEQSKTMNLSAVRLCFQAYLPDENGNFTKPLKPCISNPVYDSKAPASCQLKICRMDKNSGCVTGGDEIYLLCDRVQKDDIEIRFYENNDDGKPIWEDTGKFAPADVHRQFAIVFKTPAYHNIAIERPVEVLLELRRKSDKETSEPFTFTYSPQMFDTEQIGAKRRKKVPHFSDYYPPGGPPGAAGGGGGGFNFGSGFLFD

The target in test [1] is T2, GST-Nv-NF-kB (Ser allele) (Nematostella vectensis, UniProt A7UNT2 2-411).
T2 sequence: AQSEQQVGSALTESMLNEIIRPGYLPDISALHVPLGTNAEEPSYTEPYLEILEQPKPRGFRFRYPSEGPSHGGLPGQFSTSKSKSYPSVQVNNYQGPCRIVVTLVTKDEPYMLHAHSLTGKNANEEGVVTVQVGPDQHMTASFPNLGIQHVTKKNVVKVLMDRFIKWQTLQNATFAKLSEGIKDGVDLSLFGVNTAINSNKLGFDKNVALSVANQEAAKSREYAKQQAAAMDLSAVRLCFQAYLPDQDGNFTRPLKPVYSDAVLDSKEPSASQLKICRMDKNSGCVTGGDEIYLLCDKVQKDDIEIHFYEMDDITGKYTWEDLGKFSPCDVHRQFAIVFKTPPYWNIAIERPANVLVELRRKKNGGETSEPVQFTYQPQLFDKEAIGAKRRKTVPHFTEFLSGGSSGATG

The target in another test is T3, GST-Co-NF-kB (Capsaspora owczarzaki, UniProt F1ARL5 200-546).
T3 sequence: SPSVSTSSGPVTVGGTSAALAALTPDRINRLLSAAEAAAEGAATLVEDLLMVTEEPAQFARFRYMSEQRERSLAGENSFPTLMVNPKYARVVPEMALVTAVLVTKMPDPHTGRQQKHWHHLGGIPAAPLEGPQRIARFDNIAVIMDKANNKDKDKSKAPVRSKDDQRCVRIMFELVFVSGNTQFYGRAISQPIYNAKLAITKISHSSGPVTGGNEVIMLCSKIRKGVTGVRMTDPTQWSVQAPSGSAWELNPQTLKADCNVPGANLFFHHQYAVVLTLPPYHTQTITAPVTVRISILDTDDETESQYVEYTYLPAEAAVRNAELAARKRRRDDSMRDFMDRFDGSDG

The next test deals with T4, GST-Dm-Relish (Drosophila melanogaster, UniProt Q94527 99-473).
T4 sequence: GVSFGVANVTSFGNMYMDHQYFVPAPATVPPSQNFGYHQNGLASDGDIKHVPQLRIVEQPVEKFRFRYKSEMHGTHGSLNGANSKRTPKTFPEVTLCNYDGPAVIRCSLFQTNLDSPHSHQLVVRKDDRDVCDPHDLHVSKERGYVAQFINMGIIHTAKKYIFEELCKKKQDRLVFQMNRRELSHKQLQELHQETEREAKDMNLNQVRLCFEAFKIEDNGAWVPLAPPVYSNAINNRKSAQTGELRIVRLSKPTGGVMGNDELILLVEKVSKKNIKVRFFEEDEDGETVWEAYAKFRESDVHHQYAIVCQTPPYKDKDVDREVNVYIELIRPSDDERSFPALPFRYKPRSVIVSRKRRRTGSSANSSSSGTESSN

Another test concerns the target T5, GST-Aq-NF-kB (Amphimedon queenslandica, UniProt A9Y5G7 2-389).
T5 sequence: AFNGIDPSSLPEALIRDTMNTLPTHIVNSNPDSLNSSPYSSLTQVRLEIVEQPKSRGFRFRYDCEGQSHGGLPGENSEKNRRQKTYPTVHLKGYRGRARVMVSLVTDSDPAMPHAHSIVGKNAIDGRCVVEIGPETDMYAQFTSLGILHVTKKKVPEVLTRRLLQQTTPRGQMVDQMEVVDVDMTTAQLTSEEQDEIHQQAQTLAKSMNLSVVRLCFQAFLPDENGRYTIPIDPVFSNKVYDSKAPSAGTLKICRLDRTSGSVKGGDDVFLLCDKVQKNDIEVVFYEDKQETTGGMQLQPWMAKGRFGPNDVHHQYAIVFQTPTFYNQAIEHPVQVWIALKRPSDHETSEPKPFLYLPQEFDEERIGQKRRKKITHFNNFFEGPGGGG

The target in another test is GST-Hu-p50 (Homo sapiens, UniProt P19838 7-356).
Sequence of GST-Hu-p50 (P19838 7-356): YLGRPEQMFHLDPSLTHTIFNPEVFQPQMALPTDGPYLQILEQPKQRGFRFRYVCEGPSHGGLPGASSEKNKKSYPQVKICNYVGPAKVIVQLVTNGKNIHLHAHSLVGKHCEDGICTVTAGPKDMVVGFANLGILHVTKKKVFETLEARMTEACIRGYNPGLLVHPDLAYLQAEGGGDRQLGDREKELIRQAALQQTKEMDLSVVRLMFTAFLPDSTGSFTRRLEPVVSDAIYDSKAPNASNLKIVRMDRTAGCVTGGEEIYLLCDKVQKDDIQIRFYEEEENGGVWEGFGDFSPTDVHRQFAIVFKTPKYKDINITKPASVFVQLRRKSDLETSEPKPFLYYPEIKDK
Test [2] has as its target T6, GST-Nv-NF-kB (Cys allele) (Nematostella vectensis, UniProt E5G601 2-411).
T6 sequence: T2 sequence with R21Q, S66C, N207S, Q215E, A217V, K225E, E268A, E399D

For “CCGATTAACATCAAATCCCCCCCTGATGTTAATCGGGTCTTGATTCGCTTGACGCTGCTG”, the binding signal with GST-Ap-NF-kB RHD was 8.93 z-score; in test [1] it was 9 z-score; with GST-Co-NF-kB it was 9.25 z-score; in the test with GST-Dm-Relish, 7.98 z-score; with GST-Aq-NF-kB, 6.62 z-score; in the test with GST-Hu-p50, 6.87 z-score.

For “CCGATTAACATCAAGGGGGGGACTGATGTTAATCGGGTCTTGATTCGCTTGACGCTGCTG”, the binding signal with GST-Ap-NF-kB RHD amounted to 6.81 z-score; in test [1], 4.24 z-score; with GST-Co-NF-kB, 5.71 z-score; with GST-Dm-Relish, 4.41 z-score; with GST-Aq-NF-kB, 4.98 z-score; with GST-Hu-p50 it was 4.74 z-score.

Consider “CCGATTAACATCAATTCCCCCCGTGATGTTAATCGGGTCTTGATTCGCTTGACGCTGCTG”, for which the binding signal with GST-Ap-NF-kB RHD was 7.28 z-score; in test [1] it was 6.61 z-score; in the test with GST-Co-NF-kB, 8.8 z-score; with GST-Dm-Relish, 5.54 z-score; in the test with GST-Aq-NF-kB, 5.76 z-score; with GST-Hu-p50, 5.76 z-score.

Regarding “CCGATTAACATCAAAAATGCCCCTGATGTTAATCGGGTCTTGATTCGCTTGACGCTGCTG”, the binding signal stood at 4.41 z-score in the test with GST-Ap-NF-kB RHD; 6.79 z-score in test [2]; 2.95 z-score with GST-Co-NF-kB; 5.68 z-score with GST-Dm-Relish; 6.07 z-score with GST-Aq-NF-kB; 5.92 z-score in the test with GST-Hu-p50.

Take “CCGATTAACATCAGGGGATATAATGATGTTAATCGGGTCTTGATTCGCTTGACGCTGCTG”: the binding signal was found to be 5.05 z-score with GST-Ap-NF-kB RHD; 4.66 z-score in test [2]; 4.01 z-score with GST-Co-NF-kB; 3.82 z-score in the test with GST-Dm-Relish; 3.39 z-score with GST-Aq-NF-kB; 4.28 z-score in the test with GST-Hu-p50.

With “CCGATTAACATCAAAAACCACCCTGATGTTAATCGGGTCTTGATTCGCTTGACGCTGCTG”, the binding signal with GST-Ap-NF-kB RHD was determined as 4.27 z-score; in test [2] it was 3.46 z-score; in the test with GST-Co-NF-kB, 2.76 z-score; in the test with GST-Dm-Relish, 7.76 z-score; with GST-Aq-NF-kB, 4.53 z-score; with GST-Hu-p50 it was 5.64 z-score.

For “CCGATTAACATCACGGGCTTCCCTGATGTTAATCGGGTCTTGATTCGCTTGACGCTGCTG”, the binding signal with GST-Ap-NF-kB RHD worked out at 1.85 z-score; in test [2], 2 z-score; with GST-Dm-Relish, 7.65 z-score; with GST-Aq-NF-kB, 4.57 z-score; with GST-Hu-p50, 1.14 z-score.

For “CCGATTAACATCAGAAAATCACCTGATGTTAATCGGGTCTTGATTCGCTTGACGCTGCTG”, the binding signal amounted to 2.77 z-score in the test with GST-Ap-NF-kB RHD; 3.28 z-score in test [2]; 6.91 z-score with GST-Dm-Relish; 3.39 z-score with GST-Aq-NF-kB; 5.67 z-score in the test with GST-Hu-p50.

Take “CCGATTAACATCAGGGCACCCCCTGATGTTAATCGGGTCTTGATTCGCTTGACGCTGCTG”: the binding signal stood at 6.14 z-score with GST-Ap-NF-kB RHD; 4.52 z-score in test [2]; 2.4 z-score with GST-Co-NF-kB; 8.28 z-score with GST-Dm-Relish; 7.23 z-score with GST-Aq-NF-kB; 4.75 z-score with GST-Hu-p50.

For the sequence “CCGATTAACATCACGGAAACACCTGATGTTAATCGGGTCTTGATTCGCTTGACGCTGCTG”, the binding signal with GST-Ap-NF-kB RHD stood at 1.22 z-score; in test [1], 1.16 z-score; in the test with GST-Dm-Relish it was 1.78 z-score; with GST-Aq-NF-kB, 2.29 z-score; with GST-Hu-p50 it was 3 z-score.

On to “CCGATTAACATCAGGTGTTTCCATGATGTTAATCGGGTCTTGATTCGCTTGACGCTGCTG”, for which the binding signal was determined as 1.26 z-score with GST-Ap-NF-kB RHD; 1.06 z-score in test [2]; 2.26 z-score in the test with GST-Dm-Relish; 1.98 z-score in the test with GST-Aq-NF-kB; 2.81 z-score with GST-Hu-p50.

Regarding “CCGATTAACATCACCCCAAACGCTGATGTTAATCGGGTCTTGATTCGCTTGACGCTGCTG”, the binding signal worked out at 1.27 z-score with GST-Ap-NF-kB RHD, 1.79 z-score with GST-Co-NF-kB, 1.09 z-score in the test with GST-Aq-NF-kB and 1.17 z-score with GST-Hu-p50.

Consider “CCGATTAACATCAGGGGGGGTAATGATGTTAATCGGGTCTTGATTCGCTTGACGCTGCTG”, for which the binding signal in the test with GST-Ap-NF-kB RHD turned out to be 4.27 z-score; in test [1], 3.94 z-score; with GST-Co-NF-kB, 6.38 z-score; with GST-Dm-Relish it was 4.83 z-score; with GST-Aq-NF-kB, 4.38 z-score; with GST-Hu-p50, 3.7 z-score.

Consider “CCGATTAACATCAAAAAATCACCTGATGTTAATCGGGTCTTGATTCGCTTGACGCTGCTG”, for which the binding signal in the test with GST-Ap-NF-kB RHD was 2.88 z-score; in test [2] it was 4.37 z-score; with GST-Dm-Relish, 8.12 z-score; in the test with GST-Aq-NF-kB, 3.98 z-score; with GST-Hu-p50, 5.67 z-score.

For “CCGATTAACATCAGGGGCTTCCATGATGTTAATCGGGTCTTGATTCGCTTGACGCTGCTG”, the binding signal was 4.37 z-score with GST-Ap-NF-kB RHD; 4.89 z-score in test [2]; 6.97 z-score with GST-Dm-Relish; 5.03 z-score with GST-Aq-NF-kB; 4.38 z-score with GST-Hu-p50.

For the sequence “CCGATTAACATCAGGACATACCCTGATGTTAATCGGGTCTTGATTCGCTTGACGCTGCTG”, the binding signal turned out to be 1.92 z-score with GST-Ap-NF-kB RHD; 2.84 z-score in test [2]; 2.79 z-score with GST-Dm-Relish; 5.54 z-score with GST-Aq-NF-kB; 1.78 z-score with GST-Hu-p50.

Consider “CCGATTAACATCAGGCATACCCCTGATGTTAATCGGGTCTTGATTCGCTTGACGCTGCTG”, for which the binding signal stood at 1.96 z-score in the test with GST-Ap-NF-kB RHD; 1.5 z-score in test [2]; 1.89 z-score with GST-Co-NF-kB; 1.3 z-score in the test with GST-Dm-Relish; 3.12 z-score with GST-Aq-NF-kB; 1.59 z-score in the test with GST-Hu-p50.

Consider “CCGATTAACATCAAAAAAACACCTGATGTTAATCGGGTCTTGATTCGCTTGACGCTGCTG”, for which the binding signal with GST-Ap-NF-kB RHD was determined as 3.14 z-score; in test [2], 4.03 z-score; in the test with GST-Dm-Relish, 4.97 z-score; with GST-Aq-NF-kB, 4.34 z-score; in the test with GST-Hu-p50, 6.24 z-score.
